For 40 compounds, inhibition results are on record in PubChem BioAssay.

Values without a mark were called inactive. The source made the active and inactive calls. Unless noted, how the calls were made is not given here.

System in one test: not listed separately
The test is described as follows: human hepatoma cell viability loss – ATP luminescence, cytotoxicity control for P. falciparum antimalarial project, primary screen (AID 2303;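 active means inhibition above 50%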;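 further: 0% = DMSO wells and 100% = digitonin-killed cells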). Conditions: HepG2 viability, 24-48 h, at 10 µM, stronger effect = higher value.
Take `COc1ccc(-c2cc(-c3nc4ccc(CN)cc4[nH]3)c(=O)n(C)c2)cc1OC`: the inhibition (usually the drop in the measured response relative to a control, in per cent) is -12%.

With `CCCC(CCC)n1ccc2c3c(N)nc(N)nc3ccc21`, the inhibition is 66% (active).

With `CC(C)(C)c1ccc(NC(=O)c2ccc(CN3CCCN(Cc4ccsc4)CC3)cc2)cc1`, the inhibition is 50% (active).

For the compound `CN(C)Cc1cccc(CNC(=O)c2sccc2OCc2ccc(Cl)cc2)c1`, the inhibition is 7%.

With `COc1cccc(NC(=O)c2nc(N3CCN(c4ccncc4)CC3)ccc2Cl)c1`, the inhibition is 14%.

For `O=C(Nc1cccc(-c2cccc(-c3nc4ccc(C(F)(F)F)cc4[nH]3)c2)c1)Nc1ccc(F)c(F)c1F`, the inhibition was 71% (active).

With `COc1cc2nc(N3CCC(c4ccccc4)CC3)nc(NCc3ccc(=O)[nH]c3)c2cc1OC`, the inhibition was 12%.

Regarding `Cc1cc(=O)c(-c2ccc(Oc3cccc(Cl)c3)cc2)c(C)[nH]1`, the inhibition is 23%.

A further test deals with L-lactate dehydrogenase (Plasmodium falciparum (isolate CDC / Honduras)) (UniProt Q27743). The test is described as follows: PfLDH activity inhibition – cell lysate, 3D7 strain, counter-screen for P. falciparum growth inhibition project (AID 2304).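 Further: 0% = vehicle and 100% = reference inhibitor.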 The conditions noted are these: P. falciparum 3D7 crude extract, LDH APAD/NBT absorbance; at 2 µM; stronger effect = higher value. (In general: Counterscreens check selectivity or assay interference.)
L-lactate dehydrogenase (Plasmodium falciparum (isolate CDC / Honduras)), sequence (Q27743 whole entry, looked up): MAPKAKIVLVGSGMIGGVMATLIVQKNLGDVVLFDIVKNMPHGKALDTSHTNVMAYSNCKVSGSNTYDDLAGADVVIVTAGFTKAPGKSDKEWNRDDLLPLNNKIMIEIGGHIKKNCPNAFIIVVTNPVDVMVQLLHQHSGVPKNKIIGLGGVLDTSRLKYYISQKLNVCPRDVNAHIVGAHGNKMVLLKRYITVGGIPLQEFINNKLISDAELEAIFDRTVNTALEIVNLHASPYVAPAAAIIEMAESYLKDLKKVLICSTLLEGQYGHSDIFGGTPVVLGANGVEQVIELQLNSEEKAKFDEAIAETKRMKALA
As to `O=C(Nc1nc2cc(S(=O)(=O)NCCc3ccc(F)cc3)ccc2n1CCCn1ccnc1)c1ccc(Cl)cc1`, the inhibition was 3%.

With `Cc1[nH]c(C)c(C(F)(F)F)c(=O)c1-c1ccc(Oc2ccc(OC(F)(F)F)cc2)cc1`, the inhibition was -6%.

`COc1ccc(CNCc2cccc(-c3cccc(-c4nc5c(C)cccc5[nH]4)c3)c2)cc1`: the inhibition is -4%.

As for `CC(C)(C)c1ccc(C(=O)NC2CCC(CCN3CCc4ccc(S(C)(=O)=O)cc4CC3)CC2)cc1C(F)(F)F` (stereo not drawn), the inhibition is -8%.

As for `CCCCCCc1cc(Oc2c(I)cc(C[C@H](N)C(=O)O)cc2I)ccc1O`, the inhibition is -1%.

Take `CN(C)Cc1cccc(-c2ccc3ccnc(N)c3c2)c1`: the inhibition is 3%.

Regarding `CN1CCN(CCc2ccc3nc(-c4csc(Cc5cc(Cl)ccc5OCc5ccccc5)n4)[nH]c3c2)CC1`, the inhibition is -1%.

On to `COc1ccc(C=NNc2ccnc3cc(F)c(C)cc23)c2ccccc12`, for which the inhibition is 3%.

`Cc1nc(N)nc(N)c1OCc1cccc2c1ccc1ccccc12`: the inhibition was 1%.

With `Cc1nc(Nc2ccc(F)cc2)nc(N2CCc3cc(O)ccc3C2C)c1C` (stereo not drawn), the inhibition is -6%.

On to `CNc1ccc(CNCc2ccc(-c3ccc(-c4nc5ccc(C(F)(F)F)cc5[nH]4)s3)cc2)cc1`, for which the inhibition was -2%.

Consider `NCc1ccc(CNCc2cccc(-c3ccc(-c4nc5ccccc5[nH]4)cc3)c2)cc1`, for which the inhibition is -8%.

As for `CCN(CC)Cc1ccc2c(=O)cc(CCc3cccc(F)c3F)n(CC(=O)N(Cc3ccc(-c4ccc(C(F)(F)F)cc4)cc3)C(C)C)c2c1`, the inhibition is -6%.

As to `O=C(/C=C/c1ccc(Cl)c(Cl)c1)NCCCCCCN1CCN(C(=O)Nc2ccc(C(F)(F)F)cc2)CC1`, the inhibition was -1%.

On to `Cc1[nH]c(C)c(-c2ccc(C(=O)c3ccccc3)cc2)c(=O)c1Br`, for which the inhibition was 1%.

For `Cc1cnc(C(=O)Nc2ccc(-c3cccc(-c4nc5ccccc5[nH]4)c3)cc2)cn1`, the inhibition is -3%.

`FC(F)(F)c1ccc2nc(-c3ccc(-c4cccc(CN5CCN(c6ccncc6)CC5)c4)cc3)[nH]c2c1`: the inhibition was 2%.

As for `O=C(c1cccs1)N(Cc1cccc(-c2ccc(CNCCc3ccccc3)cc2)c1)C1CCN(Cc2ccccc2)CC1`, the inhibition was -3%.

As for `CCN(CC)CCN(Cc1ccc(-c2ccc(C(F)(F)F)cc2)cc1)C(=O)c1c[nH]c2ccc(Br)cc12`, the inhibition is -4%.

Consider `Cc1ccc(S(=O)(=O)NC2=NC(C)(C)N(OCc3ccc(Cl)c(Cl)c3)C(N)=N2)cc1`, for which the inhibition is 3%.

On to `COc1ccc(NC(=O)Nc2nc3ccccc3s2)cc1N1CCN(C)CC1`, for which the inhibition is -1%.

Turning to `CCN1CCC(N(Cc2ccc(-c3ccc(C(F)(F)F)s3)cc2)C(=O)Cn2c(CCc3cccc(F)c3F)nc(=O)c3ccccc32)CC1`, the inhibition was 7%.

For the compound `CC(C)c1cc(C(=O)N[C@@H](Cc2ccccc2)[C@H](O)CNC2CCCCC2)cc(N2CCCC2=O)c1`, the inhibition is 5%.

With `Cc1ccc(NC(=O)c2ccc3nccnc3c2)cc1OC1CCN(Cc2ccc(F)cc2)CC1`, the inhibition was 4%.

As to `CC(=O)Nc1ccc(CCNC(C)Cc2ccc(C(=O)Nc3ccc(CC(C)NCCc4cccc(Cl)c4)cc3)cc2)cc1` (stereo not drawn), the inhibition was -7%.

On to `CN(C)Cc1cccc(-c2ccc(NC(=O)c3ccc4c(=O)n(CCN5CCCCC5)cnc4c3)cc2)c1`, for which the inhibition is -1%.

Regarding `CCCCCCOc1ccc(C(=O)NCCCC2CCN(CCCCCNC(=O)C=Cc3ccc(Cl)c(Cl)c3)CC2)cc1`, the inhibition was -2%.

For the compound `COc1cc(NC(=O)NC(CCN2CCC3(CCc4ccccc43)CC2)c2ccc(Cl)c(Cl)c2)cc(OC)c1OC` (stereo not drawn), the inhibition was 6%.

For `Nc1nc(N)c2c(ccc3c2ccn3Cc2ccc(-c3ccccc3)cc2)n1`, the inhibition is 4%.

On to `COc1ccc(-c2ccc(NC(=O)c3ccc(F)cc3)cc2)cc1CNC(C)C`, for which the inhibition was 2%.

Regarding `O=c1cc(NCCCNCc2cc3ccc(Br)cc3s2)[nH]c2ccccc12`, the inhibition was -2%.

With `O=C(NCC1CCC(C(=O)NCc2cccc(C(F)(F)F)c2)CC1)c1ccc(O)c(-c2ccc(Cl)c(Cl)c2)c1` (stereo not drawn), the inhibition was 0%.

Regarding `COc1ccc(-c2cc(-c3nc4ccc(CN)cc4[nH]3)c(=O)n(C)c2)cc1OC`, the inhibition is 4%.

For `CCCC(CCC)n1ccc2c3c(N)nc(N)nc3ccc21`, the inhibition was -2%.

As to `CC(C)(C)c1ccc(NC(=O)c2ccc(CN3CCCN(Cc4ccsc4)CC3)cc2)cc1`, the inhibition was -7%.

`CN(C)Cc1cccc(CNC(=O)c2sccc2OCc2ccc(Cl)cc2)c1`: the inhibition is -6%.

Take `COc1cccc(NC(=O)c2nc(N3CCN(c4ccncc4)CC3)ccc2Cl)c1`: the inhibition is 1%.

As for `O=C(Nc1cccc(-c2cccc(-c3nc4ccc(C(F)(F)F)cc4[nH]3)c2)c1)Nc1ccc(F)c(F)c1F`, the inhibition is 6%.

As for `COc1cc2nc(N3CCC(c4ccccc4)CC3)nc(NCc3ccc(=O)[nH]c3)c2cc1OC`, the inhibition is 0%.

For the compound `Cc1cc(=O)c(-c2ccc(Oc3cccc(Cl)c3)cc2)c(C)[nH]1`, the inhibition is 0%.
